Source: PubChem
Rows were chosen to be rich in hits. Some 12% of all compounds tested hit in one or more screens of this group.
HP1b chromo inh – HTS for Inhibitors of HP1-beta Chromodomain Interactions with Methylated Histone Tails; AlphaScreen HP1-beta / biotin-H3K9me3 peptide binding; Potency, µM (doses to about 114 µM), actives largely listed as inhibitors; hit rate 0.56% among 390,000; AID 540317, 2011; also: nearly all actives have a fitted effect of over 70% in size
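AlphaScreen: HP1-beta (50 nM) preformed 30 min with biotin-H3(1-18)K9me3 peptide (50 nM) in PBS pH 7.4, 0.01% Tween-20. Compound added for 30 min at RT, then streptavidin donor/nickel chelate acceptor beads (10 ug/mL) for 30 min.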
BAZ2B inh – qHTS Assay for Inhibitors of BAZ2B; Bromodomain adjacent to zinc finger domain protein 2B (Homo sapiens), Q9UIF8; AlphaScreen BAZ2B-H3K14Ac peptide displacement; Potency, µM (highest dose often 114 µM), usual class: inhibitors; hit rate 4.4% among 360,000; also: nearly all actives have a fitted effect of over 60% in size
Target sequence (Q9UIF8 whole entry, looked up, the tested form may be a part): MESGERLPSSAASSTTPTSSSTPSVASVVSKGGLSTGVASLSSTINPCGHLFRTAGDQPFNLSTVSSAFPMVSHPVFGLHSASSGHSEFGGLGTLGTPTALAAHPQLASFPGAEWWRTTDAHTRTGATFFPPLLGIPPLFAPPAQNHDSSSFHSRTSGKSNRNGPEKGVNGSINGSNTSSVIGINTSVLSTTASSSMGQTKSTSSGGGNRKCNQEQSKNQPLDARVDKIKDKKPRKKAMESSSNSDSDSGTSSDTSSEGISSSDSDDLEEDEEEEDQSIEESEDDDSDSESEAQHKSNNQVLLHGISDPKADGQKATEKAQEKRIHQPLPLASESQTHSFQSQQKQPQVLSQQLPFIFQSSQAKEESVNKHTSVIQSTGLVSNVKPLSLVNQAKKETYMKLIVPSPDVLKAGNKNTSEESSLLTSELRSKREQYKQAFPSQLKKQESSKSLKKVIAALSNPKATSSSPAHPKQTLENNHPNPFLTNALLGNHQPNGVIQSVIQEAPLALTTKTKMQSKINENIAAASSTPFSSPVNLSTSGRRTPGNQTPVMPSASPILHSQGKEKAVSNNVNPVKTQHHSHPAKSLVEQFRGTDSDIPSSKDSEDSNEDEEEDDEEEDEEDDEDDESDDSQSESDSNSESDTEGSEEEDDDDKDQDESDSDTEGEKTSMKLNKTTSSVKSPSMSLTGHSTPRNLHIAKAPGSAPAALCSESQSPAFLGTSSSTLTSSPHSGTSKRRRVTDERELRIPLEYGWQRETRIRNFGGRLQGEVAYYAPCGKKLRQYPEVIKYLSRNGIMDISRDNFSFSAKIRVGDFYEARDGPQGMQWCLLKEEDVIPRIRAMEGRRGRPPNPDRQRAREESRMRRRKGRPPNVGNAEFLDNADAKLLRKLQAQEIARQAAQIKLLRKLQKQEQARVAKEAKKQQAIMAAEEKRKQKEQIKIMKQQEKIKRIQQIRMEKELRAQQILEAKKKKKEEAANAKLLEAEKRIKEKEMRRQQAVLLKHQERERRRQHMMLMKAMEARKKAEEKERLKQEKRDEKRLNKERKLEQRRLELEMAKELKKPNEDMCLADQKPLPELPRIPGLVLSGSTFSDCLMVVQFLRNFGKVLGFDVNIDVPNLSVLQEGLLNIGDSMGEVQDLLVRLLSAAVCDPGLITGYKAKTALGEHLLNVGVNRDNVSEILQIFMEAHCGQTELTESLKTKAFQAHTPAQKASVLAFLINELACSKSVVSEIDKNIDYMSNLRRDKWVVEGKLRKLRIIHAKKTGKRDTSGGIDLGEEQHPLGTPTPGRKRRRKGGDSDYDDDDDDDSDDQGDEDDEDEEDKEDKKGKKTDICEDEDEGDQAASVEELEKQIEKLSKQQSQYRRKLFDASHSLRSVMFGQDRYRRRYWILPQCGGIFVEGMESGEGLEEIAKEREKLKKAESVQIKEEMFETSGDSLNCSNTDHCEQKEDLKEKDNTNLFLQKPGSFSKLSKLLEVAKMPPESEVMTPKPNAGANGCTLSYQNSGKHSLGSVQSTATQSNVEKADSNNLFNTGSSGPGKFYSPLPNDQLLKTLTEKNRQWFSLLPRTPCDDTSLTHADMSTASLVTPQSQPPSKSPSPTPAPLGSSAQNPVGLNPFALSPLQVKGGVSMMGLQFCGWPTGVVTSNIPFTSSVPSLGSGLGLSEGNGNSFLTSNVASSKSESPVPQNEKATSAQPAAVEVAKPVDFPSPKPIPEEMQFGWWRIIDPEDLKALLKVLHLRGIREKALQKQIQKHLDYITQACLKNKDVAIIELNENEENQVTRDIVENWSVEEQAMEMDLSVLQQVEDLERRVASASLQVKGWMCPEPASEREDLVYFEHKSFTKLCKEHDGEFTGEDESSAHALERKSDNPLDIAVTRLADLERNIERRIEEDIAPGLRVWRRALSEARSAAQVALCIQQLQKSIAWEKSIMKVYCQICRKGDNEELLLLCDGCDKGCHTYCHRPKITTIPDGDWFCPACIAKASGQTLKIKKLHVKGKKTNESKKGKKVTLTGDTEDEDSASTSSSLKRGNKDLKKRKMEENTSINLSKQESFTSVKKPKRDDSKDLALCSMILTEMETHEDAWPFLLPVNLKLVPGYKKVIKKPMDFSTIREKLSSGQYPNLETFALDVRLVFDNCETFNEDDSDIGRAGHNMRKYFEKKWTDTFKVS
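AlphaScreen displacement of biotin-H3(5-23)K14Ac peptide (50 nM final) from BAZ2B (50 nM final) in PBS pH 7.4, 0.01% Tween-20; complex preformed 30 min RT, then compounds (top 110 uM) 30 min RT, beads 20 min dark.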
Sfp PPTase inh – qHTS Assay for Inhibitors of Bacillus subtilis Sfp phosphopantetheinyl transferase (PPTase). hit rate 3.5% among 310,000. Biochemical Sfp PPTase activity, qHTS. 4'-phosphopantetheinyl transferase ffp (Bacillus subtilis), Q9F4F7. Potency, µM, actives largely listed as inhibitors;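 also: the enzyme is Sfp with the accession as filed and its product quenches rhodamine fluorescence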
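Step 1, compound plus 15 nM Sfp-PPTase, 15 min, room temperature. Step 2, add rhodamine-CoA (5 uM) and BHQ-2-YbbR (12.5 uM). Step 3, read 525/598 nm fluorescence at 0 and 30 min.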
JMJD2A Tudor – qHTS Assay for Inhibitors of JMJD2A-Tudor Domain; Lysine-specific demethylase 4A (Homo sapiens), O75164; AlphaScreen JMJD2A-Tudor / H3K4me3 peptide binding; Potency, µM (titrated, usually from 114 µM), actives largely listed as inhibitors; hit rate 4.4% among 390,000; AID 504339, 2011; also: nearly all actives have a fitted effect of over 50% in size
G9a inh – qHTS Assay for Inhibitors of Histone Lysine Methyltransferase G9a; Potency, µM (doses to about 102 µM), hits mostly inhibitors; hit rate 8.8% among 350,000; G9a H3K9 monomethylation, AlphaScreen, 2 h; Histone-lysine N-methyltransferase EHMT2 (Homo sapiens), Q96KQ7; also: nearly all actives have a fitted effect of over 75% in size
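Enzyme 20 nM + cpd, 15 min RT; add b-H3K9 pep 500 nM / SAM 20 uM; 2 h RT; anti-H3K9me1 Ab 0.5 ug/mL + SA donor / anti-rabbit acceptor beads 20 ug/mL each, 10 min; AlphaScreen read.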
Of the large screens only hits and unclear results are named; the others gave an inactive call. Calls follow the shape of the dose curve; as a rule, active = well fitted curve in the direction sought with a large enough effect; inconclusive = small, poorly fitted or top-dose-only effect, or another doubt; inactive = no such curve, though single readings can be large; an effect the other way counts as inactive or inconclusive.

Cc1cc(C(=O)N2CCc3c([nH]c4ccccc34)C2c2cccc(Cl)c2)nn1C (centres undefined)	BAZ2B inh inconclusive, JMJD2A Tudor inconclusive, G9a inh 40µM
Cn1cccc1C(=O)NCc1ccc(Cl)cc1	BAZ2B inh inconclusive, G9a inh 44.7µM
Cc1nnc(NC(=O)c2nc(SC(C)C)ncc2Cl)s1	none (no result: Sfp PPTase inh)
Cc1ccc(NS(=O)(=O)c2ccc3c(c2)OCCCO3)cc1S(=O)(=O)N1CCOCC1	none (no result: Sfp PPTase inh)
COCCNC(=O)NC(=O)CSc1nc(C)c(C)c(C)n1	G9a inh 45µM
C(=NN=C1c2ccccc2-c2ccccc21)c1c[nH]c2ccccc12	HP1b chromo inh inconclusive, JMJD2A Tudor 22µM (no result: BAZ2B inh, Sfp PPTase inh, G9a inh)
COc1cccc2c1C(=O)c1c(O)c3c(c(O)c1C2=O)C[C@](O)(C(C)=O)C[C@H]3O[C@@H]1C[C@@H](N)[C@@H](O)[C@@H](C)O1	BAZ2B inh 44.7µM, JMJD2A Tudor inconclusive, G9a inh inconclusive (no result: Sfp PPTase inh)
CN(CC(=O)Nc1cccc(C#N)c1)Cc1ccc(Cl)cc1	none
CCOC(=O)c1c(CSC(=N)N)n(-c2ccc(Br)cc2)c2cc(Br)c(OC(C)=O)cc12	BAZ2B inh inconclusive, Sfp PPTase inh inconclusive, G9a inh 70.8µM
COc1ccc(-c2ccc(SCC(=O)c3ccccc3)nn2)cc1OC	G9a inh 50µM
CN(CCN(C)c1nc(-c2cccs2)nc2ccccc12)C(=O)OC(C)(C)C	none (no result: BAZ2B inh, Sfp PPTase inh, G9a inh)
COc1ccccc1NC(=O)CC1S/C(=N/N=C2\CCCc3ccccc32)NC1=O (centres undefined)	BAZ2B inh inconclusive, JMJD2A Tudor inconclusive
COc1ccc(N2CCN(C(=O)C3CC(O)CN3S(=O)(=O)c3ccc([N+](=O)[O-])cc3)CC2)cc1 (centres undefined)	G9a inh 45µM
CCC(=O)Nc1ccc2c(c1)ncn2-c1ccccc1	none
COc1cccc2c1Oc1ncccc1N(C(=O)CCC(=O)NCc1ccc(N(C)C)cc1)C2	G9a inh inconclusive (no result: Sfp PPTase inh)
Cc1cc2c(s1)c1cnn(Cc3ccc(S(C)(=O)=O)cc3)c(=O)c1n2C	none (no result: HP1b chromo inh, BAZ2B inh, Sfp PPTase inh, G9a inh)
CC1=NNC(=O)C1Oc1ccccc1 (centres undefined)	none (no result: G9a inh)
FC(F)(F)c1cccc(CN2CCSCC2)c1	HP1b chromo inh inconclusive, BAZ2B inh 56µM, JMJD2A Tudor 22µM, G9a inh 10µM
COc1ccc(N2C(S)=C(C#N)C(=O)NC23CCCCC3)cc1	BAZ2B inh inconclusive, Sfp PPTase inh 18µM, G9a inh 35µM
CCN(CC)P(=O)(Nc1cccc(C(F)(F)F)c1)c1ccc(N(C)C)cc1NC(=O)c1ccco1 (centres undefined)	BAZ2B inh inconclusive, JMJD2A Tudor inconclusive, G9a inh 31.6µM
O=C(Nc1cccc(-c2cccc(Cl)c2)c1)C1CCN(Cc2ccon2)CC1	none
Cc1ccc2c(c1)C(c1ccccc1)N(C(=O)c1ccc(Br)o1)CC(=O)N2 (centres undefined)	BAZ2B inh inconclusive, JMJD2A Tudor inconclusive, G9a inh 39.8µM
O=c1cc(CO)oc(CN2CCN(Cc3ccccc3)CC2)c1O	BAZ2B inh inconclusive, JMJD2A Tudor inconclusive, G9a inh 50µM
O=C1c2nccnc2C(=O)N1Cc1ccccc1	none (no result: BAZ2B inh, Sfp PPTase inh, G9a inh)
CCN(CC)S(=O)(=O)c1cccc(-c2nnc(SCc3nnc(-c4cccs4)o3)n2N)c1	G9a inh 50µM
O=C(O)c1cc([N+](=O)[O-])ccc1NCc1ccccc1Cl	G9a inh inconclusive
Cc1cccc(NC(=O)CN2C(=O)N/C(=C/c3ccc(-c4cccc(C(=O)O)c4C)o3)C2=O)c1	BAZ2B inh inconclusive, Sfp PPTase inh 32µM, G9a inh inconclusive
Cc1cc(C)c(OCC(=O)N(Cc2ccc(N(C)C)cc2)C2CCS(=O)(=O)C2)c(C)c1 (centres undefined)	BAZ2B inh inconclusive, JMJD2A Tudor inconclusive (no result: G9a inh)
Cc1ccc(S(=O)(=O)Nc2ccc(NC(=O)CN3CCCCC3)cc2)cc1	G9a inh inconclusive
CC(C)=C1C2CCC1C(C(=O)Nc1cc(C)cc(C)c1)C2C(=O)O (centres undefined)	G9a inh 40µM
COc1ccc(C2=CC3=C(Br)C(=O)C(C)(OC(=O)C4CCCC4)C(=O)C3=CO2)cc1 (centres undefined)	HP1b chromo inh inconclusive, BAZ2B inh 79.4µM, JMJD2A Tudor 50.1µM
O=C(COc1ccc(Cl)cc1)OCc1ccc(Cl)cc1	none (no result: BAZ2B inh, Sfp PPTase inh, G9a inh)
CCN(CC(=O)Nc1cccc(C(C)=O)c1)S(=O)(=O)c1ccc(OC)cc1	none
CCN(C(=O)CSc1nnc(C)n1Cc1ccccc1)C1CCS(=O)(=O)C1 (centres undefined)	G9a inh 25µM
O=C(O)c1cc([N+](=O)[O-])ccc1NCc1ccccn1	BAZ2B inh 79µM, JMJD2A Tudor 79µM (no result: Sfp PPTase inh)
COc1ccc(S(=O)(=O)N(CCc2ccccc2)CC(=O)Nc2cc(C)cc(C)c2)cc1OC	none (no result: Sfp PPTase inh)
C/C(=N\NC(=O)COc1ccccc1-c1ccccc1)c1ccccn1	BAZ2B inh 56µM
O=C(N/N=C/c1ccccc1)c1ccc(N2CCOCC2)c([N+](=O)[O-])c1	none
COc1ccc(C)c2sc(N(CCN(C)C)C(=O)/C=C/c3cccs3)nc12	BAZ2B inh 35µM, JMJD2A Tudor inconclusive (no result: G9a inh)
O=C(CSCC(=O)Nc1ccccc1)N/N=C/c1c(O)ccc2ccccc12	G9a inh 1.6µM
O=C(O)c1cc(NC(=O)c2ccco2)cc(NC(=O)c2ccco2)c1	G9a inh inconclusive
O=C(O)c1cccc(C(=O)O)c1Br	BAZ2B inh inconclusive, JMJD2A Tudor 89.1µM
Cc1sc2nc(CN3CCN(c4ccc(O)cc4)CC3)[nH]c(=O)c2c1C	HP1b chromo inh inconclusive, BAZ2B inh inconclusive, Sfp PPTase inh 35µM, JMJD2A Tudor inconclusive (no result: G9a inh)
COc1ccc(Cl)cc1C(=O)C1CCCN(Cc2cnc(N3CCOCC3)s2)C1 (centres undefined)	HP1b chromo inh inconclusive, JMJD2A Tudor 14µM
COc1ccccc1N1CCN(C(=O)/C=C/c2cccc([N+](=O)[O-])c2)CC1	BAZ2B inh inconclusive, JMJD2A Tudor inconclusive (no result: G9a inh)
Oc1ccccc1C1=Nc2ncnn2C(c2ccc(F)cc2)C1 (centres undefined)	BAZ2B inh 56µM, G9a inh 25µM
COc1ccc(C2/C=C\CC(NS(=O)(=O)c3ccc(C)cc3)CC(=O)N2Cc2ccccc2F)cc1 (centres undefined)	none (no result: BAZ2B inh, Sfp PPTase inh, G9a inh)
O=[N+]([O-])c1ccc(C2CCCC/C2=N/O)c([N+](=O)[O-])c1 (centres undefined)	none
CC(C)c1ccc(S(=O)(=O)c2nnn3c2nc(NCCc2ccccc2)c2sccc23)cc1	none (no result: Sfp PPTase inh)
COc1ccc(NC(=O)C(NS(=O)(=O)c2ccc3c(c2)CCCC(=O)N3)C(C)C)c(OC)c1 (centres undefined)	none (no result: Sfp PPTase inh)
O=C(Cn1nc(CNc2ccc(Cl)cc2)[n+]2c1CCCCC2)c1ccccc1	none
CC(C)C(O)(C#CCN1CCCC1)c1ccccc1 (centres undefined)	BAZ2B inh inconclusive, G9a inh 25µM
O=C(O)C1C2CCC(CC2)C1C(=O)N1CCN(Cc2ccc(F)cc2)CC1 (centres undefined)	Sfp PPTase inh 35.5µM, G9a inh inconclusive
COc1ccc(COC(=O)N/N=C2/C[C@@H](O)[C@@H](O)[C@@H]3[C@@H]4C(=O)N(C[C@@H]5CCCO5)C(=O)[C@H]4CC[C@@H]23)cc1	none (no result: HP1b chromo inh, BAZ2B inh, JMJD2A Tudor, G9a inh)
CCC1CCCCN1Cc1ccc(OC)c(C)c1C (centres undefined)	BAZ2B inh inconclusive, G9a inh 25µM
